For 97 compounds, cytotoxicity results are on record in PubChem BioAssay AID620 (Sanford-Burnham Center for Chemical Genomics, 2007).

Screen size: about 87,000 compounds; about 360 (0.41%) were called active. Only a selection was taken, and actives are over-represented in it overall. A number with no mark means an inactive call. No stated cut-off is given here; in the data, active means cytotoxicity above about 50%; inactive means the rest.

The test in a line: cytotoxicity in HT1080 fibrosarcoma cells, cell-based, fluorescence readout (AID 620).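 Further: cells exposed to compound overnight then 4 h with Alamar Blue; 0% = vehicle DMSO and 100% = killing control.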 The settings on record: HT1080 viability, at 10 µM, hits give high values.
Take `Cc1ccc(C2C(C(=O)O)c3ccccc3C(=O)N2C)o1` (configuration not stated): the cytotoxicity is 3.3%.

For the compound `CCOC(=O)CSC1=C(C#N)C(c2ccc(Cl)cc2)CC(=O)N1` (configuration not stated), the cytotoxicity is 2.7%.

On to `COC(=O)c1ccccc1S(=O)(=O)Nc1ccc(OC)nc1`, for which the cytotoxicity was 13%.

For `CCOC(=O)/C(=C/Nc1ccccc1)[N+](=O)[O-]`, the cytotoxicity was -10.2%.

Turning to `Cc1cc(C(C)(C)C)nc2[nH]n(-c3ccccc3)c(=O)c12`, the cytotoxicity is -2.1%.

Regarding `COc1ccc(OC)c(S(=O)(=O)n2nc(-c3ccccc3)cc2N)c1`, the cytotoxicity is -6.1%.

With `Cn1c(=N)n(CC(=O)O)c2ccccc21`, the cytotoxicity was 0.2%.

For `COc1ccc(S(=O)(=O)Nc2cc3c4c(oc3c3ccccc23)CC(C)(C)CC4=O)cc1`, the cytotoxicity is -13.5%.

Consider `COc1ccc(CNC(=O)c2c(N)n(CCCN3CCOCC3)c3nc4ccccc4nc23)cc1`, for which the cytotoxicity is 15.1%.

With `COc1cc2c(cc1OC)C1C/C(=N\O)C(CC(C)C)CN1CC2` (configuration not stated), the cytotoxicity is -13.4%.

With `COc1ccccc1NC(=O)CSc1nnc(COc2ccc(Cl)cc2)n1Cc1ccco1`, the cytotoxicity is -2%.

For `O=C(COC(=O)c1ccccc1)NCc1ccco1`, the cytotoxicity was 6.9%.

As for `COc1ccc(N/N=C(\C=N\O)C(=O)c2ccc(OC)cc2)cc1`, the cytotoxicity is 59% (active).

`CN1CCN(c2ccc(Cl)cc2NS(=O)(=O)c2ccccc2Cl)CC1`: the cytotoxicity was -1.9%.

For `COCCn1nnnc1CN(Cc1ccco1)Cc1cc2cc3c(cc2[nH]c1=O)OCO3`, the cytotoxicity was -10.7%.

Turning to `CCOc1ccc(NC(=O)c2cnccn2)cc1`, the cytotoxicity was -17%.

For `Cc1c(C(=O)OC2CCCCC2)[nH]c2c1C(=O)CC(C)(C)C2`, the cytotoxicity was -1.3%.

With `CCOc1cc(-c2noc(-c3ccncc3)n2)cc(Br)c1OC`, the cytotoxicity was -6.4%.

As for `O=C(CCN1C(=O)C2C3C=CC(C3)C2C1=O)N1CCN(c2ccc(F)cc2)CC1` (configuration not stated), the cytotoxicity is 0.6%.

Consider `CCOc1cc(S(=O)(=O)N2CCC(Cc3ccccc3)CC2)c(OCC)cc1-n1cnnn1`, for which the cytotoxicity was -6.4%.

Consider `COc1cc(C(=O)N2CCN(c3cc(Cl)ccc3Cl)CC2)cc(OC)c1OC`, for which the cytotoxicity is 66% (active).

Regarding `O=C(Nc1ccccn1)C(=O)N1CCCCC1`, the cytotoxicity is 4.7%.

As to `Cc1cc(NC(=O)CCCSc2nc(-c3ccco3)cc(C(F)(F)F)n2)no1`, the cytotoxicity is 2.7%.

In the case of `COc1ccccc1NS(=O)(=O)c1cccs1`, the cytotoxicity was 8.9%.

For `CC1=C(C(=O)OCc2ccccc2)C(c2ccccc2OC(=O)c2ccc(I)cc2)NC(=O)N1CCCC(=O)O` (configuration not stated), the cytotoxicity is -5.3%.

On to `Cc1ccc(Cn2c(-n3nc(C)cc3C)nc3c2c(=O)[nH]c(=O)n3C)cc1`, for which the cytotoxicity was -7.9%.

`COc1ccc(C2=Nn3c(nnc3-c3ccccc3OC)SC2)cc1OC`: the cytotoxicity is 56.1% (active).

For `O=C(CC1(O)C(=O)Nc2cc(Cl)cc(Cl)c21)c1ccccc1O` (configuration not stated), the cytotoxicity is -66.6%.

Consider `Oc1ccc(-c2nc(-c3ccc(O)c(O)c3)cs2)cc1`, for which the cytotoxicity is 61.2% (active).

Take `CS(=O)(=O)N1CCN(c2ccccc2NC(=O)c2ccc(-c3ccc(Cl)cc3Cl)o2)CC1`: the cytotoxicity is 6%.

In the case of `COc1ccc2nc(-n3c(C)ccc3C)sc2c1`, the cytotoxicity is -1.1%.

For `COc1ccccc1N1CCN(c2nc(C)nc3c2oc2ccccc23)CC1`, the cytotoxicity was 74.7% (active).

With `CC(C)(C)NC(=O)c1ccccc1-c1nc(-c2ccccc2Cl)no1`, the cytotoxicity is -5.2%.

For `COc1cccc(CNC(=O)c2cc3ccccn3n2)c1`, the cytotoxicity is 0%.

`CCN1C(=O)/C(=C/N2CCc3ccccc32)SC1=S`: the cytotoxicity was 5.1%.

Regarding `COc1ccc(C(=O)C(CN2CCOCC2)c2ccccc2)cc1` (configuration not stated), the cytotoxicity was 27%.

Take `CCOC(=O)c1c(C)sc2c1N(C(=O)CCl)c1cc(Cl)ccc1S2`: the cytotoxicity is 87.2% (active).

Turning to `C/C=C/COC(=O)c1[nH]c2c(c1C)C(=O)CC(c1ccc(N(C)C)cc1)C2` (configuration not stated), the cytotoxicity is -0.3%.

With `CNc1nc(-c2ccccn2)nnc1-c1ccccc1`, the cytotoxicity was 10.4%.

As for `Cc1cccc(N2CCN(C(=O)c3ccc(CS(=O)(=O)c4ccccc4C)o3)CC2C)c1` (configuration not stated), the cytotoxicity is 51.2% (active).

Consider `COc1cccc(C2=NOC(C(=O)NCc3cccs3)C2)c1` (configuration not stated), for which the cytotoxicity is -1.8%.

In the case of `CCOc1ccc(OCc2ccc(C(=O)Nc3cccnc3)o2)cc1`, the cytotoxicity was -3.1%.

For the compound `CC1(C)CC(=O)C=C(NCCN2CCN(C(=O)Nc3ccc(Cl)cc3)CC2)C1`, the cytotoxicity was -6.1%.

For `COc1ccc2nc(NCc3ccccc3)[nH]c2c1`, the cytotoxicity is 24.9%.

For `COC(=O)c1ccc(Oc2nc(C)cc(Oc3ccccc3)n2)cc1`, the cytotoxicity is 11.3%.

As for `CCOc1ccccc1NS(=O)(=O)c1ccc(Br)s1`, the cytotoxicity was 20.7%.

Regarding `COc1ccc(-n2nnnc2SCC(=O)NCCc2ccc(OC)c(OC)c2)cc1`, the cytotoxicity is -21.1%.

Regarding `N#Cc1c(-c2ccc(Cl)cc2)ccn2nc(C3CCCCC3)nc12`, the cytotoxicity is -4%.

Turning to `O=C(C1CCC(CNc2c(N3CCCCC3)c(=O)c2=O)CC1)N1CCCCC1` (configuration not stated), the cytotoxicity was -4.8%.

As to `CN(C)CCNS(=O)(=O)c1ccc(Cl)cc1`, the cytotoxicity is -7.5%.

With `N#CC1=C(N)Oc2cc(O)ccc2C1c1cccs1` (configuration not stated), the cytotoxicity was -3.3%.

In the case of `Cc1c(C(=O)OCCOC(C)C)[nH]c2c1C(=O)CC(c1ccco1)C2` (configuration not stated), the cytotoxicity was 66.2% (active).

Regarding `CCOC(=O)N1CCN(c2c(N3CCN(c4ccccn4)CC3)c(=O)c2=O)CC1`, the cytotoxicity is -3%.

Turning to `CCC(c1nnnn1C1CCCC1)N1CCN(c2ccccc2F)CC1` (configuration not stated), the cytotoxicity is -20.4%.

With `COC(=O)C1=C(C)N(CCc2ccccc2)C(=O)C1(NS(=O)(=O)c1ccc(NC(C)=O)cc1)C(F)(F)F` (configuration not stated), the cytotoxicity is -19.4%.

For the compound `Cc1ccc(Oc2cc(-n3nc(C)cc3C)ncn2)cc1`, the cytotoxicity is -3.6%.

Regarding `O=C(c1ccc(F)cc1)C(CN1CCOCC1)c1ccccc1` (configuration not stated), the cytotoxicity is 61% (active).

`Cc1ccc(-c2nc(CS(=O)CC(=O)NC3CCC(C)CC3)c(C)o2)cc1` (configuration not stated): the cytotoxicity was -9.8%.

`COC(=O)c1ccc(Oc2cc(C)nc(-n3nc(C)cc3C)n2)cc1`: the cytotoxicity was 68.3% (active).

On to `COc1cccc(N2CCN(c3ncnc4c3[nH]c3ccc(F)cc34)CC2C)c1` (configuration not stated), for which the cytotoxicity was 54.2% (active).

Turning to `Clc1cccc(-c2nnc(SC/C=C/c3ccccc3)n2Cc2ccco2)c1`, the cytotoxicity is -0.5%.

Turning to `O=C(OCC(=O)N1CCN(c2ccccc2)CC1)C1=COCCO1`, the cytotoxicity is -8.1%.

Consider `O=C(c1cc2ccccc2oc1=O)N(Cc1cccs1)C1CCS(=O)(=O)C1` (configuration not stated), for which the cytotoxicity was 3.4%.

For `O=C(CCn1c(=O)sc2ccccc21)NCc1ccccc1`, the cytotoxicity was 0%.

`N#CC1=C2SCC(O)(c3ccccc3)N2C(=O)CC1c1ccccc1F` (configuration not stated): the cytotoxicity is 4.1%.

In the case of `COc1ccc2nc(-c3cccc(N)c3)[nH]c2c1`, the cytotoxicity is 33.4%.

On to `CC[Si](CC)(CC)c1c2c(nc3ccc(OC)cc13)-c1cccc(=O)n1C2`, for which the cytotoxicity was -6.3%.

For the compound `CCOC(=O)C1=C(C)NC(SCC(=O)O)=C(C#N)C1c1ccco1` (configuration not stated), the cytotoxicity is -8%.

With `O=C(NCc1ccc2c(c1)OCO2)c1nn(-c2ccccc2)c(=O)c2ccccc12`, the cytotoxicity is -4.7%.

As to `Nc1nonc1C(=O)NCCNCc1ccccc1OCc1ccccc1F`, the cytotoxicity is 0.5%.

For the compound `CCCC12CN3CC(C)(CN(C1)C3c1ccc3c(c1)OCO3)C2=O` (configuration not stated), the cytotoxicity was -1.1%.

Consider `Cc1cccn2c(=O)c3cc(C(=O)NC4CCCC4)c(=N)n(C4CCCC4)c3nc12`, for which the cytotoxicity is 75% (active).

On to `Cc1cc(C(=O)CSc2nncs2)c(C)n1-c1ccc2c(c1)OCO2`, for which the cytotoxicity is 24.4%.

Consider `COc1ccc(C(=O)CSc2nc(SC)ns2)cc1OC`, for which the cytotoxicity was 7.5%.

Turning to `COc1cc([C@@H]2c3cc4c(cc3[C@H](O)[C@H]3COC(=O)[C@H]23)OCO4)cc(OC)c1OC`, the cytotoxicity was 68.5% (active).

On to `Cc1cc(=O)c2ccccc2[nH]1`, for which the cytotoxicity was 26.5%.

As to `O=c1[nH]c(=O)n([C@H]2C[C@H](O)[C@@H](CO)O2)cc1F`, the cytotoxicity was 58.1% (active).

On to `CCCCS(=O)(=O)/C=C/[C@H]1[C@H](S(=O)(=O)CCCC)[C@H]2C=C[C@@H]1C2`, for which the cytotoxicity is 0.3%.

Consider `COc1cc2c(C(=O)N3CCN(c4cccc(Cl)c4)CC3)cn(C)c(=O)c2cc1OC`, for which the cytotoxicity was 20.5%.

With `O=S(=O)(Nc1cccc2ncccc12)c1cccs1`, the cytotoxicity is 85% (active).

`Cn1c(=O)[nH]c(=O)c2c1nc1n2CCCS1`: the cytotoxicity was 35.1%.

For `O=C1NCCCC1C(=O)N1CCN(C(=O)C2CCCNC2=O)CC1` (configuration not stated), the cytotoxicity was -7.4%.

As to `CCOC(=O)N1CCC(NC(=O)C2CCCN(S(=O)(=O)c3ccc4c(c3)oc(=O)n4C)C2)CC1` (configuration not stated), the cytotoxicity is -2.4%.

In the case of `CCOC(=O)CS(=O)(=O)c1nc(-c2ccccc2)cc(C(F)(F)F)n1`, the cytotoxicity was 8.3%.

For `Cn1c(SCc2ccccc2Cl)nc2ccccc21`, the cytotoxicity was 30.7%.

Consider `COc1ccc([C@H]2[C@@H](C#N)[C@H](C#N)N3CCCN23)cc1`, for which the cytotoxicity is 5.9%.

As to `C=C(C)CSc1nc(C)c(Cc2ccccc2)c(=O)[nH]1`, the cytotoxicity is -0.4%.

In the case of `Cc1oc(-c2ccccc2F)nc1CS(=O)(=O)CC(=O)N1CCc2ccccc21`, the cytotoxicity is -3.2%.

In the case of `CCOc1ccccc1C1CC(=O)Nc2cc3c(cc21)OCO3` (configuration not stated), the cytotoxicity was 67.2% (active).

In the case of `O=C(O)c1n[nH]c2c1CCCC2`, the cytotoxicity is -12.7%.

`CCc1cc(=O)oc2cc(OCC(=O)N(CC)CC)c(Cl)cc12`: the cytotoxicity is 2.2%.

Consider `COc1ccc(Cl)cc1N(CC(=O)Nc1ccccc1C(=O)NCc1ccco1)S(C)(=O)=O`, for which the cytotoxicity was 4.2%.

`CCOC(=O)CSC1=C(C#N)C(c2ccc(C)o2)CC(=O)N1` (configuration not stated): the cytotoxicity is 59.5% (active).

Take `Cc1[nH]nc2c1C(C1CC=CCC1)C(C#N)=C(N)O2` (configuration not stated): the cytotoxicity is 73% (active).

In the case of `O=C(Nc1ccc(N2CCOCC2)c(Cl)c1)c1c(F)c(F)c(F)c(F)c1F`, the cytotoxicity is 8.9%.

For `CN1CCN(C(=O)c2ccc(C3SCC(=O)N3Cc3ccco3)cc2)CC1` (configuration not stated), the cytotoxicity was -8.2%.

Consider `Cc1occc1C(=O)Nc1ccc2c(c1)OCCO2`, for which the cytotoxicity is 11.2%.
